# From PubChem BioAssay AID493200 (National Center for Advancing Translational Sciences (NCATS), 2011)
# Inconclusive results are not listed. Entries that show only a call come without a potency. Activity calls are given as the source filed them. The call rests on the fitted dose curve; in most records, active means well fitted activation curve with a large enough effect; inconclusive means small, poorly fitted or top-dose-only effect; inactive means no such curve, though single readings can be large or run the other way.
# Assay: qHTS Assay for Rab9 Promoter Activators: Initial hit validation from the primary screen
# Summary of the method: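 Huh7 cells stably carrying a Rab9 promoter–luciferase construct, plated in reduced-serum medium with 10% FBS, rested 2 h, then exposed to compounds in DMSO for 24 h at 37C. Luminescence read 10 min after adding Amplite luciferase reagent.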
# Potency means the concentration at half of the fitted maximal effect.
row,SMILES,Potency
1,COc1cccc(C(C(=O)NC2CCCC2)N(CCC(C)C)C(=O)CCC(=O)Nc2cc(C)on2)c1 (centres undefined),inactive
2,Cc1ccc(N(O)C(=O)NCCCCNC(=O)N(O)c2ccc(C)cc2)cc1,15800 nM (active)
3,O=C(CCNC(=O)c1ccc(Br)o1)NCc1ccc(Cl)cc1,inactive
4,CC(=O)[C@@H]1[C@@H](C(=O)c2ccc(C)cc2)[C@]2(C(=O)Nc3ccccc32)[C@H]2C=Cc3cc(F)ccc3N12,inactive
5,CCOc1ccc(CNC(=O)C2CCCN(S(C)(=O)=O)C2)cc1OC (centres undefined),inactive
6,COc1ccc(-c2nnc(SCC(=O)/C(C#N)=C(\C)N)o2)cc1,315 nM (active)
7,N#C/C(=C\c1ccc[nH]1)C(=O)Nc1ccccc1Cl,3530 nM (active)
8,COc1cccc(NC(=O)CN2C(=O)CSc3ccc(S(=O)(=O)N4CCC(C)CC4)cc32)c1,inactive
9,CCN(C(=O)COC(=O)c1ccc(C=O)cc1)c1c(N)n(Cc2ccccc2)c(=O)[nH]c1=O,inactive
10,CC1CC(C)CN(CC(=O)N2CCOCC2)C1 (centres undefined),inactive
11,O=C(CSc1nnc(-c2ccccn2)o1)Nc1ccccc1Cl,888 nM (active)
12,COc1ccc(NC(=O)CSc2ccc([N+](=O)[O-])cc2)cc1S(=O)(=O)N1CCOCC1,inactive
13,CN(C)C(=O)[C@H]1C[C@H]1[C@@H](O)[C@H](CO)NC(=O)[C@H](COCc1ccccc1)NC(=O)OC(C)(C)C,inactive
14,CCCCn1c(Nc2ccc(OC)cc2)nc2ccccc21,inactive
15,Cc1nc2sc(C(=O)OC(C)C)c(N)c2c(C)c1C,15800 nM (active)
16,O=C(CCS(=O)(=O)c1ccccc1)Nc1ccc(-c2nc3ccccc3s2)cc1,223 nM (active)
17,O=C(Nc1ccc(-c2nc3cccnc3s2)cc1)c1ccc(Cl)nc1,888 nM (active)
18,Cc1cccc(C)c1NC(=O)Nc1cccs1,inactive
19,CC(C)C(NC(=O)c1ccc([N+](=O)[O-])cc1Cl)C(=O)N1CCCC1 (centres undefined),inactive
20,CC(C)C1(CCNC(=O)c2cccs2)CCOC(C)(C)C1 (centres undefined),inactive
21,CCOc1ccc(S(=O)(=O)NCc2ccccc2)cc1C(N)=O,inactive
22,O=C(NCCSCc1c(F)cccc1Cl)c1ccc(CN2CCOCC2)cc1,inactive

row,SMILES,Potency
1,CC(=O)Nc1ccc(NC(=O)COc2ncnc3ccccc23)cc1,inactive
2,COC(=O)c1sccc1NC(=S)OC,inactive
3,Cc1ccc(C(=O)Nc2nnc(S(=O)(=O)N3CCOCC3)s2)cc1,inactive
4,COc1ccc(S(=O)(=O)N2CCCC(C(=O)NCc3ccncc3)C2)cc1Cl (centres undefined),inactive
5,CCN(Cc1nc2cc(Cl)ccc2c(=O)[nH]1)C(=O)C1CC(=O)N(c2cccc3ccccc23)C1 (centres undefined),inactive
6,CCCNC(=O)C1CCN(S(=O)(=O)c2ccc3[nH]c(=O)ccc3c2)CC1,inactive
7,Cc1ccc(NC(=O)c2cccc(N3C(=O)CCC3=O)c2)nc1,inactive
8,Cc1cc(C)cc(N(CC(=O)NC2CCCC2)C(=O)CNC(=O)c2ccco2)c1,inactive
9,O=C(CSc1nnc(Cc2cc(=O)[nH]c(=O)[nH]2)n1-c1ccc(Cl)cc1)NC1CCCC1,inactive
10,COc1ccccc1C(=O)Nc1nnc(SCC(=O)NC2CCCC2)s1,888 nM (active)
11,COc1ccccc1OCCCC(=O)NCc1ccco1,inactive
12,Nc1c(N(CCO)C(=O)/C=C/c2ccco2)c(=O)[nH]c(=O)n1Cc1ccccc1,inactive
13,O=C(CSc1nnc(-c2ccccn2)o1)Nc1ccccc1F,1120 nM (active)
14,CCN(CC(=O)N(CC(C)C)c1c(N)n(CC(C)C)c(=O)[nH]c1=O)Cc1nc2ccccc2c(=O)[nH]1,inactive
15,CCOC(=O)c1ccccc1NC(=O)CSc1nnc(Cc2cccn2C)n1-c1ccc(F)cc1,inactive
16,O=C(CSc1nnc(-c2ccc([N+](=O)[O-])cc2)o1)Nc1ccccn1,560 nM (active)
17,O=C(NCC1CCCO1)C(c1ccc(F)cc1)N(Cc1ccc2c(c1)OCO2)C(=O)c1ccc(CN2CCOCC2)o1 (centres undefined),inactive
18,O=S(=O)(c1cccs1)N1CCN(c2ncccn2)CC1,inactive
19,COc1ccc([N+](=O)[O-])cc1COc1ccc2c(-c3ccccc3)cc(=O)oc2c1,inactive
20,CCC(C)(C)NC(=O)C(c1ccc(OC)cc1)N(Cc1cccs1)C(=O)CCC(=O)Nc1cc(C)on1 (centres undefined),inactive
21,O=C(O)C1=CC[C@@H](c2ccc(Cl)cc2)N(S(=O)(=O)c2ccc(Cl)cc2)[C@H]1c1ccccc1,inactive
22,O=C(CCN1C(=O)c2ccccc2C1=O)Nc1ccc(-c2nc3ccccc3s2)cc1,281 nM (active)
